PubChem BioAssay AID652015 (National Center for Advancing Translational Sciences (NCATS), 2013)
Results filed as inconclusive are left out. Activity calls are given as the source filed them. Calls follow the shape of the dose curve; as a rule, active = well fitted inhibition curve with a large enough effect; inconclusive = small, poorly fitted or top-dose-only effect; inactive = no such curve, though single readings can be large or run the other way.

Molecular target: Coelenterazine h 2-monooxygenase (Renilla reniformis) (UniProt P27652)
Assay: qHTS Assay for Inhibitors of Sea Pansy Luciferase from the GSK Published Protein Kinase Inhibitor Set
Details: purified Renilla luciferase, luminescence; series mostly up to 57.5 µM
Summary of the method: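 qHTS (roughly 60 uM down to 300 pM) against 1 nM Renilla luciferase, substrate coelenterazine h 5 uM, Tris acetate pH 7.5 buffer with NaCl, Tween-20 and BSA. Luminescence measured after an average 2 min incubation.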

Coelenterazine h 2-monooxygenase (Renilla reniformis), sequence (P27652 whole entry, looked up): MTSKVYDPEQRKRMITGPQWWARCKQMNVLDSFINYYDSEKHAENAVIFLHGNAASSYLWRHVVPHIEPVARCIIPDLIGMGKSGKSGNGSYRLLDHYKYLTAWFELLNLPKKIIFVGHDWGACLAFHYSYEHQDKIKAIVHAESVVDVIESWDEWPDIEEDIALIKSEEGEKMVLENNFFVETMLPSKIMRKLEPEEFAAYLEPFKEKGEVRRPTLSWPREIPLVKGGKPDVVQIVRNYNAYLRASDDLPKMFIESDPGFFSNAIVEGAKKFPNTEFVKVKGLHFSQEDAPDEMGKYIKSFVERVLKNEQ

Potency, inactive:
COc1cc(Nc2ncc3c(C)nc(-c4cccc(C(F)(F)F)c4)n3n2)cc(OC)c1OC
COC(=O)Nc1nc2ccc(Oc3ccc(NC(=O)Nc4ccccc4)cc3)cc2[nH]1
CS(=O)(=O)Nc1ccc(-c2cc(-c3ccccc3)cc(C(N)=O)c2N)cc1
CCc1ccc(Oc2nccc(-c3c(-c4ccc(F)cc4)ncn3C3CCNCC3)n2)cc1
COC(=O)c1cncc(C=Cc2c(C)cc(O)cc2C)c1
CS(=O)(=O)CCNCc1ccoc1-c1ccc2ncnc(Nc3ccc(OCc4ccccc4)cc3)c2c1
Oc1[nH]c2ccccc2c1C=Nc1ccc(-n2cncn2)cc1
Cc1cccc(-c2[nH]ncc2-c2ccc3ncccc3n2)n1
Cc1ccc(NC(=O)c2ccoc2)cc1-c1ccc(C(=O)NCC2CC2)cc1
CC(Oc1cc(-n2cnc3ccc(OCC(O)CO)cc32)sc1C(N)=O)c1ccccc1Cl (configuration not stated)
CCS(=O)(=O)c1ccc(OC)c(Nc2ncc(-c3cccc(-c4ccccc4F)c3)o2)c1
NS(=O)(=O)c1ccc(N=Nc2c(O)[nH]c3ccc(-c4cnco4)cc23)cc1
O=S1CCN(Cc2ccc(-c3ccc4ncnc(Nc5ccc(OCc6ccccc6)c(Cl)c5)c4c3)o2)CC1
NC(=O)Cc1ccccc1Oc1nccc(-c2c(-c3ccc(F)cc3)ncn2C2CCNCC2)n1
Cc1cc(-c2ccco2)cc(C)c1C=Cc1cncc(-c2nn[nH]n2)c1
COc1ccccc1Nc1ncc(-c2ccccc2)o1
Fc1ccc(-c2nc3n(c2-c2ccncc2)CCS3)cc1
CCc1nn2ncccc2c1-c1ccnc(NC2CC2)n1
COc1ccc(-c2oc3ncnc(N)c3c2-c2ccc(NC(=O)Nc3cc(C(F)(F)F)ccc3F)cc2)cc1
Fc1ccc(-c2cc(-c3cn[nH]c3-c3ccccn3)ccn2)cc1
COC(=O)Nc1nc2ccc(Oc3cccc(NC(=O)Nc4cc(C(F)(F)F)ccc4F)c3)cc2[nH]1
COc1ccc2cc(-c3c(-c4ccncc4)nc(-c4ccc(S(C)=O)cc4)n3C)ccc2c1 (configuration not stated)
